This is a sample that favours compounds with a hit; in the whole collection about 4.4% have one here.
USP1 inh: Inhibitors of USP1/UAF1: Primary Screen. Potency, µM (top dose mostly 57.1 µM), for inactives: at the top dose activity change, negative = inhibition, usual class: inhibitors. recombinant USP1/UAF1, Ub-Rhodamine cleavage fluorescence. Ubiquitin carboxyl-terminal hydrolase 1 (Homo sapiens), O94782. AID 743255, 2014. hit rate 0.23% among 390,000; active means well fitted inhibition curve with a large enough effect; inconclusive means small, poorly fitted or top-dose-only effect; inactive means no such curve, though single readings can be large or run the other way; further: potency means the concentration at half of the fitted maximal effect; on the % scale 0 is the no-effect control and ±100 the full control effect; nearly all actives have a fitted effect of over 60% in size
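In this screen, compounds sit with the deubiquitinase complex (1nM) for 15 min at room temperature before Ub-Rho is added at 150nM final. Fluorescence rise is then followed for 6 reads every 60 seconds.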
TRHR PAM: qHTS for Small Molecule Agonists and Allosteric Enhancers of Human TRH Receptor: Primary Screen for Enhancers | TRHR cells, fluo-8 calcium fluorescence, EC20 TRH enhancement | enhancement, % at 2 µM | hit rate 0.66% among 360,000; in the data active means enhancement above about 30%; further: 0% is about no effect
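TRHR-expressing cells loaded with fluo-8 calcium dye were read kinetically (ex 480/em 530) during compound addition, then stimulated with an EC20 of TRH (10 nM final). Enhancement of the Gq-mediated intracellular calcium response was scored.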
D1 antagonist: Antagonist of Human D 1 Dopamine Receptor: qHTS; D(1A) dopamine receptor (Homo sapiens), P21728; HEK293 TREx D1 cells, calcium flux, dopamine EC80; active compounds read low; activity change, negative = inhibition, % at 10 µM; hit rate 3.2% among 360,000; in the data active means activity change below about -30%; further: on the % scale 0 is the no-effect control and ±100 the full control effect
Target sequence (P21728 whole entry, looked up): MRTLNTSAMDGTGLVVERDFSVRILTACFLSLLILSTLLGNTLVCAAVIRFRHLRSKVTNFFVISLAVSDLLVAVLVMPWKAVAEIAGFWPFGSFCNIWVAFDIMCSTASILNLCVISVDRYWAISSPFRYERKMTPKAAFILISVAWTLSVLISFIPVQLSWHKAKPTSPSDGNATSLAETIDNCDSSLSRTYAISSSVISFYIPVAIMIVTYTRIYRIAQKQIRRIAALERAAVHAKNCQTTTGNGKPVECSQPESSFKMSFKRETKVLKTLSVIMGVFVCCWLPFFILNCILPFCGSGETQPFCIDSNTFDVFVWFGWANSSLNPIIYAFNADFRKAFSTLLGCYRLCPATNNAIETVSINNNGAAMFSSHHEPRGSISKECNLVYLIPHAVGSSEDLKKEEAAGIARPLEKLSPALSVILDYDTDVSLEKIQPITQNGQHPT
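Compound effects on dopamine-evoked calcium signalling were measured in tetracycline-induced HEK293 Trex D1 cells. Dopamine at EC80 followed a 180 s compound pre-read, and fluorescence was tracked kinetically for 180 s more.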
D1 ag: Allosteric Agonists of the Human D1 Dopamine Receptor: qHTS; HEK293 T-REx D1 cells, calcium flux, agonist mode; hit rate 1% among 360,000; activation, % at 2 µM; further: 0% is about no effect
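Agonism was scored from calcium flux recorded over 180 s (1 read/s) after pintool compound addition, following a 10-cycle baseline. Cells were inducible force-coupled HEK293 TREx D1, plated overnight at 30 C and loaded with no-wash calcium dye.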
TRHR agonist: qHTS for Small Molecule Agonists and Allosteric Enhancers of Human TRH Receptor: Primary Screen for Agonists. TRHR cells, calcium flux fluo-8, FDSS agonist mode. activation, % at 2 µM. hit rate 0.18% among 360,000; further: 0% is about no effect
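Agonist-mode FDSS calcium read (Ex 480/Em 530, 1 s cycles) in 1536-well TRHR cells with fluo-8 dye, after 10-cycle baseline and 23 nL compound addition; TRH at EC20 (10 nM final) added afterwards for the enhancer phase.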
D1 PAM: Potentiators of Human D1 Dopamine Receptor: qHTS; hit rate 0.036% among 360,000; potentiation, % at 10 µM; HEK293 TREx D1 cells, calcium flux, dopamine EC20 potentiation; D(1A) dopamine receptor (Homo sapiens), P21728; in the data active means potentiation above about 30%; further: 0% is about no effect
Active calls of the source: *. Unless noted, no stated cut-off is given here; in the data, active means activation above about 30%; inactive means the rest.

COc1ccc(NC(=O)C2CCN(S(=O)(=O)c3c(C)noc3/C=C/c3cccs3)CC2)cc1Cl was read as USP1 inh -6.4%, TRHR PAM 4.6, D1 antagonist -27.0, D1 ag 0.7, TRHR agonist 1.7 and D1 PAM 3.1.
For O=C(NCCc1nc2ccccc2n1Cc1c(F)cccc1Cl)c1ccco1 the results were USP1 inh -26.1%, TRHR PAM -11.4, D1 antagonist -23.5, D1 ag 18.9, TRHR agonist -0.5 and D1 PAM -3.6.
For O=C(NCCN1CCOCC1)C(=O)NCC1CCCO1 (centres undefined) the results were USP1 inh -14.0%, TRHR PAM 34.1*, D1 antagonist 15.9, D1 ag 5.4, TRHR agonist 0.0 and D1 PAM -2.1.
Screening Cc1ccc(-c2c(C(=O)Nc3ccc(F)c(F)c3)oc(=O)c3ccccc23)cc1 returned USP1 inh -21.0%, TRHR PAM -2.7, D1 antagonist -1.0, D1 ag 4.0, TRHR agonist 0.9 and D1 PAM -1.9.
Cc1c(-c2ccc(F)cc2)nc(N)c(C#N)c1-c1ccco1 was read as USP1 inh -17.6%, TRHR PAM -3.4, D1 antagonist -32.9*, D1 ag 1.8, TRHR agonist 0.2 and D1 PAM 1.6.
CCc1ccc(NC(=O)C2CCN(c3cc(C)nc4c(-c5ccc(Cl)cc5)c(C)nn34)CC2)cc1 was read as USP1 inh -20.4%, TRHR PAM 5.0, D1 antagonist 7.0, D1 ag -0.3, TRHR agonist 0.2 and D1 PAM -2.7.
`CCCCn1c(=N)n(CCOc2ccc(C)cc2)c2ccccc21` gave USP1 inh -5.9%, TRHR PAM 1.2, D1 antagonist 32.2, D1 ag 50.4*, TRHR agonist 0.0 and D1 PAM -2.6.
COc1ccc(/C=C(/NC(=O)c2ccccc2)C(=O)N2CCCC2)cc1OC was read as USP1 inh -3.6%, TRHR PAM -6.4, D1 antagonist 23.6, D1 ag 0.1, TRHR agonist 0.0 and D1 PAM -0.1.
Screening CC(C)C(=O)Nc1cccc(NC(=O)c2cc3ccccc3o2)c1 returned USP1 inh -3.6%, TRHR PAM -11.1, D1 antagonist -30.0*, D1 ag 0.3, TRHR agonist -1.1 and D1 PAM -9.1.
`COc1ccc(C(=O)Nc2ccc(N3CCN(C)CC3)cc2)cc1` gave USP1 inh -2.0%, TRHR PAM 1.4, D1 antagonist 3.4, D1 ag 2.9, TRHR agonist 0.3 and D1 PAM -3.4.
For CCOC(=O)N1CCN(C(=O)CCn2c(=S)[nH]c3ccsc3c2=O)CC1 the results were USP1 inh -4.9%, TRHR PAM 38.9*, D1 antagonist -49.3*, D1 ag -0.6, TRHR agonist -1.4 and D1 PAM -3.5.
`Cc1ccc(C)c(S(=O)(=O)N2CCN(C(=O)Cc3c(F)cccc3Cl)CC2)c1` gave USP1 inh -4.4%, TRHR PAM -3.1, D1 antagonist 13.2, D1 ag 2.4, TRHR agonist -0.1 and D1 PAM 7.8.
`Clc1ccc(C2=Nn3c(nnc3-c3n[nH]c4c3CCC4)SC2)cc1Cl` gave USP1 inh -15.1%, TRHR PAM 35.5*, D1 antagonist 28.5, D1 ag 0.9, TRHR agonist 0.3 and D1 PAM 1.3.
`CCOc1ccc(-c2c(C)nn3c(C)c(C(=O)NCc4cccc(OC)c4)cnc23)cc1OCC` gave USP1 inh -15.2%, TRHR PAM -0.6, D1 antagonist -28.9, D1 ag 9.4, TRHR agonist -0.5 and D1 PAM -8.6.
Screening Cc1ccc(CNC(=O)/C=C/c2c(Cl)cccc2Cl)cc1 returned USP1 inh -6.6%, TRHR PAM 1.3, D1 antagonist -36.2*, D1 ag 6.4, TRHR agonist 0.7 and D1 PAM -1.6.
COc1cc(CNC2CCCC2)cc(Cl)c1OCc1ccccc1F was read as USP1 inh -14.5%, TRHR PAM -14.4, D1 antagonist -57.6*, D1 ag 156.8*, TRHR agonist -0.5 and D1 PAM 13.3.
`COc1cc(OC)c(NS(=O)(=O)c2ccc3c(c2)NC(=O)CO3)cc1Cl` gave USP1 inh -23.5%, TRHR PAM -8.4, D1 antagonist -8.4, D1 ag 7.5, TRHR agonist -0.1 and D1 PAM -0.9.
For CSc1nc(N)c(C#N)c(-c2ccc(Cl)cc2)c1C#N the results were USP1 inh -10.1%, TRHR PAM -0.1, D1 antagonist -32.2*, D1 ag 8.5, TRHR agonist 1.5 and D1 PAM -10.8.
For CC(=O)c1sc(NC(=O)C=C(C)C)nc1C the results were USP1 inh -14.3%, TRHR PAM -2.4, D1 antagonist 11.8, D1 ag 0.8, TRHR agonist -0.5 and D1 PAM 0.5.
For Cc1ccc(CNC(=O)Cn2c(=O)cc(C(F)(F)F)c3c(C)nn(C)c32)cc1 the results were USP1 inh -24.3%, TRHR PAM 5.1, D1 antagonist 23.9, D1 ag -1.4, TRHR agonist -0.4 and D1 PAM -4.5.
For Nc1nc2c(s1)CC(c1ccccc1)CC2 (centres undefined) the results were USP1 inh -7.2%, TRHR PAM 5.0, D1 antagonist -30.3*, D1 ag 5.2, TRHR agonist 0.1 and D1 PAM -2.9.
`CCCCCCCn1c(=O)c(C(=O)OC)c(N)c2ccccc21` gave USP1 inh -26.5%, TRHR PAM -6.6, D1 antagonist -15.9, D1 ag 42.4*, TRHR agonist 0.3 and D1 PAM -8.6.
Fc1ccc(CSc2nncn3c2cc2occc23)c(Cl)c1 was read as USP1 inh -4.4%, TRHR PAM -2.7, D1 antagonist 0.1, D1 ag 0.3, TRHR agonist 0.6 and D1 PAM -0.3.
For COc1cccc(NC(=O)COc2ccc(Br)c(C)c2)c1 the results were USP1 inh -23.7%, TRHR PAM 20.2, D1 antagonist -36.5*, D1 ag 2.0, TRHR agonist -0.2 and D1 PAM -5.2.
Screening COc1cccc(NC(=O)CSc2nc3scc(C)c3c(=O)[nH]2)c1 returned USP1 inh -1.5%, TRHR PAM 3.3, D1 antagonist -15.3, D1 ag 10.3, TRHR agonist 0.0 and D1 PAM -6.5.
`C=C(C)n1c(=O)n(Cc2ccccc2C)c2ccccc21` gave USP1 inh -20.3%, TRHR PAM 5.1, D1 antagonist 9.9, D1 ag 93.1*, TRHR agonist -0.5 and D1 PAM 1.0.
O=S(=O)(c1ccccc1)N1CCN(C(=S)Nc2ccc(F)cc2)CC1 was read as USP1 inh -22.9%, TRHR PAM -1.1, D1 antagonist 0.2, D1 ag 3.2, TRHR agonist 0.0 and D1 PAM -2.2.

Source: PubChem
